In PubChem BioAssay (NCATS):
Inconclusive results are not listed. Calls of active or inactive are those of the source. Unless noted, the call rests on the fitted dose curve.

Tests used:
[1] = qHTS for Inhibitors of the Functional Ribonucleoprotein Complex (vRNP) of Lassa (LASV) Arenavirus: LASV Primary Screen - GLuc reporter signal (AID 1347082; calls by dose curve; tested in HEK293 reporter line; further: nearly all actives have a fitted effect of over 60% in size)
[2] = qHTS for Inhibitors of the Functional Ribonucleoprotein Complex (vRNP) of Lassa (LASV) Arenavirus: Viability assay - alamar blue signal for LASV Primary Screen (AID 1347083; calls by dose curve; tested in HEK293 reporter line; further: nearly all actives have a fitted effect of over 80% in size)
[3] = qHTS for Inhibitors of the Functional Ribonucleoprotein Complex (vRNP) of Lymphocytic Choriomeningitis Arenaviruses (LCMV): Viability assay - alamar blue signal for LCMV Primary Screen (AID 1347085; calls by dose curve; tested in HEK293 reporter line; further: nearly all actives have a fitted effect of over 80% in size)
[4] = target: Nucleoprotein (Lymphocytic choriomeningitis virus (strain Armstrong)) (UniProt P09992); assay: qHTS for Inhibitors of the Functional Ribonucleoprotein Complex (vRNP) of Lymphocytic Choriomeningitis Arenaviruses (LCMV): LCMV Primary Screen - GLuc reporter signal (AID 1347086); further: nearly all actives have a fitted effect of over 70% in size
Sequence of Nucleoprotein (Lymphocytic choriomeningitis virus (strain Armstrong)) (P09992 whole entry, looked up): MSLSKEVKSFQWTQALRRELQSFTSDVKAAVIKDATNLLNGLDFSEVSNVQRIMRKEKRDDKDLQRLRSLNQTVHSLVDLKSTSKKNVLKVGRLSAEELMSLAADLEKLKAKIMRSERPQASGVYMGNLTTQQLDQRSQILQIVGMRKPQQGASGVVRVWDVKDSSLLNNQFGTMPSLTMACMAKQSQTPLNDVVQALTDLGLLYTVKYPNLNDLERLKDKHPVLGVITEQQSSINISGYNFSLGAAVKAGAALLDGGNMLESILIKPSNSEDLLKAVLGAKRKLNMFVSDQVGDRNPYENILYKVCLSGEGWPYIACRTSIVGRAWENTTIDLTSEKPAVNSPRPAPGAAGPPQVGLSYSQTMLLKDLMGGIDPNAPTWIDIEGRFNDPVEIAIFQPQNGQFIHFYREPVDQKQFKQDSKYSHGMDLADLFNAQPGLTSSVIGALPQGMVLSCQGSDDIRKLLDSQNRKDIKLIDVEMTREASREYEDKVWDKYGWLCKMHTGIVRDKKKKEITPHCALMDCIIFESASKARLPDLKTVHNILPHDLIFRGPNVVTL

Measured: Potency
Further: series mostly up to about 57 µM.

O=C(O)CCC(=O)Nc1ccc(S(=O)(=O)Nc2nccs2)cc1
inactive: all assays above

CCOc1c(N2CCOCC2)cnn(C)c1=O
inactive: all assays above

CCOCC(O)COc1ccc(NC(=O)CC[S+](C)C)cc1 (stereo not given)
inactive: all assays above

CCCCOc1ccc(OCCCN2CCOCC2)cc1
inactive: all assays above

CC(C(=O)O)c1ccc2c(c1)Cc1cccnc1O2 (stereo not given)
inactive: all assays above

COc1ccc(CCN(C)CCCC(C#N)(c2cc(OC)c(OC)c(OC)c2)C(C)C)cc1OC (stereo not given)
inactive: all assays above

CN(C(=O)CCCOc1ccc2[nH]c(=O)ccc2c1)C1CCCCC1
inactive: all assays above

C[C@H]1[C@H]2CC[C@H]3[C@@H]4CC=C5C[C@@H](N(C)C)CC[C@]5(C)[C@H]4CC[C@]23CN1C
inactive: all assays above

CCCCN(CCN(CCCC)C(=O)N1CCOCC1)C(=O)N1CCOCC1
inactive: all assays above

C[C@]12C=CC(=O)C=C1CC[C@H]1[C@@H]3C[C@@H](O)[C@](O)(C(=O)CO)[C@@]3(C)C[C@H](O)[C@@]12F
inactive: all assays above

Clc1ccc(C(Cn2ccnc2)OCc2c(Cl)cccc2Cl)c(Cl)c1 (stereo not given)
inactive: all assays above

CC1(C)O[C@@H]2C[C@H]3[C@@H]4C[C@H](F)C5=CC(=O)CC[C@]5(C)[C@H]4[C@@H](O)C[C@]3(C)[C@]2(C(=O)CO)O1
inactive: all assays above

CC(C)(C)NCC(O)COc1cccc2c1CCC(=O)N2 (stereo not given)
inactive: all assays above

FC(F)(F)C(F)(F)C(F)(F)C(F)(F)C(F)(F)C(F)(F)C(F)(F)C(F)(F)Br
inactive: all assays above

C[C@]12CCC(=O)C=C1[C@@H]1C[C@@H]1[C@H]1[C@@H]3[C@@H]4C[C@@H]4[C@@]4(CCC(=O)O4)[C@@]3(C)CC[C@@H]12
inactive: all assays above

Cc1c(C)n(Cc2ccccc2)c2ccc(C(=O)OCCN(C)C)cc12
inactive: all assays above

O=C(O)/C=C/c1ccc(Cn2ccnc2)cc1
inactive: all assays above

CSc1ccc2c(c1)C(N1CCN(C)CC1)Cc1ccccc1S2 (stereo not given)
inactive: all assays above

C1CCN2C[C@@H]3C[C@@H](CN4CCCC[C@@H]34)[C@H]2C1
inactive: all assays above

Cc1c(N)cccc1C(F)(F)F
inactive: all assays above

c1ccc2c(c1)CCc1ccccc1N2
inactive: all assays above

O=C(Nc1ccccc1)OCC(CN1CCCCC1)OC(=O)Nc1ccccc1 (stereo not given)
inactive: all assays above

CCOC(=O)COc1ccc2c(C)c(CCN(CC)CC)c(=O)oc2c1Cl
inactive: all assays above

O=C(O)CCC(=O)OC[C@@H](NC(=O)C(Cl)Cl)[C@H](O)c1ccc([N+](=O)[O-])cc1
inactive: all assays above

COc1cc2c(cc1OC)C(C(C(=O)N(CCc1ccc(OC)c(OC)c1OC)CCc1ccc(OC)c(OC)c1OC)c1ccccc1)=NCC2 (stereo not given)
inactive: all assays above

O=C(c1ccc(F)cc1)C1CCN(CCn2c(=O)[nH]c3ccccc3c2=O)CC1
inactive: all assays above

O=[N+]([O-])c1nccn1CO[C@@H](CO)[C@H](O)CO
inactive: all assays above

O=C(NN1CCCC1)NS(=O)(=O)c1ccc(Cl)cc1
inactive: all assays above

c1cc(CN2CCCCC2)cc(OCCCNc2nc3ccccc3s2)c1
inactive: all assays above

CCCOC(C(=O)OC1CCN(C)CC1)(c1ccccc1)c1ccccc1
inactive: all assays above
